Screen size: about 320,000 compounds; about 22,000 (6.9%) were called active. Another 27% or so got no clear call; they are omitted. Calls come from the whole dose curve; as a rule, active = well fitted inhibition curve with a large enough effect; inconclusive = small, poorly fitted or top-dose-only effect, or another doubt; inactive = no such curve, though single readings can be large or run the other way. The full list was thinned out, with actives kept by preference.
% is set by controls: 0 for no effect and ±100 for the full control effect; potency is the fitted concentration of half-maximal effect.

The experiment can be described thus: Primary qHTS for delayed death inhibitors of the malarial parasite plastid, 96 hour incubation. The following applies: P. falciparum luciferase reporter growth; series mostly up to 28.7 µM; activity change, negative = inhibition: at the top concentration. In a few lines:
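Luminescence readout: decreased luciferase signal marks inhibited growth of reporter-expressing P. falciparum in infected red cells (2% hematocrit, 0.05% parasitemia final), exposed to compound two generations (96 h, 37 C, 5% CO2).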
In the case of `CCOc1ccccc1C(=O)NCc1ccco1`, the “activity change, negative = inhibition” value was 9% (inactive). On to `CCN(C(=O)CSc1nnc(-c2ccc(OC(F)F)cc2)n1N)C1CCS(=O)(=O)C1` (stereo unspecified), for which the “activity change, negative = inhibition” value was 7.28% (inactive). In the case of `CC(C)C(NC(=O)c1c(F)cccc1F)C(=O)NCc1ccncc1` (stereo unspecified), the “activity change, negative = inhibition” value was 0.117% (inactive). Consider `CC(=O)Nc1ccc(NC(=O)c2ccc3c(c2)C(=O)N(c2ccccc2C)C3=O)cc1`, for which the “activity change, negative = inhibition” value was -5.53% (inactive).

In the case of `COc1ccccc1/C=N/N1CCN(Cc2ccccc2Cl)CC1`, the “activity change, negative = inhibition” value is 39.7% (inactive). On to `CCN(c1ccccc1)S(=O)(=O)c1cc2c(cc1C)n(C)c(=O)c(=O)n2C`, for which the “activity change, negative = inhibition” value is 7.83% (inactive). Still for that read-out and setting: then `CC1CCN(C(=O)COC(=O)c2cc(S(=O)(=O)N3CCOCC3)ccc2Cl)CC1`, with 8.35% (inactive). Consider `CCOC(=O)C1=C(C)NC2=C(C(=O)CC(C)(C)C2)C1c1ccsc1` (stereo unspecified), for which the Potency was 7.38 µM (active). On to `COc1ccc(F)cc1S(=O)(=O)NCC(c1ccc2c(c1)OCO2)N1CCN(C)CC1` (stereo unspecified), for which the “activity change, negative = inhibition” value was -9.2% (inactive). On to `Cc1cc(N2CCN(c3ccc(F)cc3)CC2)n2ncnc2n1`, for which the “activity change, negative = inhibition” value is 33.7% (inactive).

Consider `O=c1[nH][nH]c(=O)c2cc(N3CCCC3)ccc12`, for which the Potency was 9.28 µM (active).

Regarding `CCCc1ccc(-c2csc(NC(=O)Cc3cccs3)n2)cc1`, the Potency was 11.7 µM (active). With `Clc1nc(NC2CCCC2)nc(N2CCOCC2)n1`, the Potency was 11.7 µM (active). Consider `O=C1CCNCCN1[C@H](CO)Cc1ccccc1`, for which the “activity change, negative = inhibition” value is -16.3% (inactive). Still for that read-out and setting: then `CC(=O)Nc1ccc(S(=O)(=O)N2CCC(C(=O)N[C@@H](Cc3ccccc3)C(=O)O)CC2)cc1`, with 16.2% (inactive). Regarding `CN(CC(=O)NC1CCCCC1)S(=O)(=O)c1cccc2cccnc12`, the “activity change, negative = inhibition” value was 22.2% (inactive). On the same count and under the same terms, then `Cc1ccc(CCN2CC(C(=O)NCCc3ccccc3)CC2=O)cc1` (stereo unspecified), with 68.2% (inactive); and `O=C(NCCCN1CCCC1=O)c1ccc(S(=O)(=O)Nc2ccccc2)cc1`, with 3.54% (inactive). `C=CCCN(Cc1ccccc1)S(=O)(=O)c1ccccc1Br`: the “activity change, negative = inhibition” value is 6.87% (inactive). Still for that read-out and setting: then `Cn1c(N)c(C(=O)COC(=O)c2cnc(Cl)c(Cl)c2)c(=O)n(C)c1=O`, with 7.7% (inactive); and `CCCCNC(=O)CCn1c(=O)c2ccccc2n(Cc2cc(C)ccc2C)c1=O`, with 45.8% (inactive); and `O=C(CC1N=C2c3ccccc3N=C(SCc3ccccc3Cl)N2C1=O)NCc1ccco1` (stereo unspecified), with 74.9% (inactive).

As for `O=C(Nc1cccc(F)c1)NC1CCCc2ccccc21` (stereo unspecified), the “activity change, negative = inhibition” value was -14.7% (inactive).

Regarding `COc1cccc(-c2ccc3c(c2)S(=O)(=O)c2cccc(C(=O)O)c2C3=O)c1OC`, the “activity change, negative = inhibition” value is 8.29% (inactive). Take `O=C(CN(CC1CCCO1)C(=O)CNS(=O)(=O)c1ccc(F)cc1)NCc1ccco1` (stereo unspecified): the “activity change, negative = inhibition” value is 19.6% (inactive). Same read-out and setting: then `CCN(CC)c1ccc(C(=O)N/N=C(\C)c2cccc(OC)c2)cc1`, with -11.7% (inactive). With `CN(c1ccccc1)S(=O)(=O)c1cccc(NC(=O)Cc2c(F)cccc2Cl)c1`, the Potency was 14.7 µM (active). Turning to `COc1ccc(CCN2CNc3c(c(=O)n(C)c(=O)n3C)C2)cc1OC`, the Potency is 13.1 µM (active). The same measure, in the same setting: then `O=C(c1ccc(-n2cnnn2)cc1)N1CCN(C(c2ccccc2)c2ccccc2)CC1`, with 4.65 µM (active). Consider `O=C(N/N=C/c1ccccc1O)C1CCCC1`, for which the “activity change, negative = inhibition” value was -102% (inactive).

Consider `COc1ccccc1C(=O)NC(=S)NC12CC3CC(CC(C3)C1)C2`, for which the “activity change, negative = inhibition” value was 53.4% (inactive). The same measure, in the same setting: then `COc1cccc(C2CC(c3ccccc3)=NN2S(=O)(=O)c2ccccc2)c1OC` (stereo unspecified), with -2.15% (inactive); and `O=C(O)/C=C/c1cn(-c2ccccc2)nc1-c1cccs1`, with 54.1% (inactive); and `CCOC(=O)CSc1nc2c(c(=O)n(Cc3ccccc3Cl)c(=O)n2C)n1C`, with 12.3% (inactive). Same read-out and setting: then `O=C(CSc1ccc(-c2ccccc2)nn1)NCC1CCCO1` (stereo unspecified), with 30.6% (inactive). `Cc1c(S(=O)(=O)NCc2ccccc2)c(=O)n(C)c(=O)n1C`: the “activity change, negative = inhibition” value is 11.9% (inactive). Turning to `COc1cc(OC)c(C(=O)NCc2ccc3c(c2)OCO3)cc1OC`, the Potency was 13.1 µM (active). As to `Cc1ccc(-n2c(O)c(C=Nc3ccc(S(=O)(=O)Nc4ncccn4)cc3)c3ccccc3c2=O)cc1C`, the “activity change, negative = inhibition” value is 38.1% (inactive). Consider `CCc1cccc(C)c1NS(=O)(=O)c1c(C)nc2sccn2c1=O`, for which the “activity change, negative = inhibition” value is 0.376% (inactive). Take `O=C(CCN1C(=O)[C@H]2CC=CC[C@H]2C1=O)NCc1nc(-c2ccccc2)no1`: the “activity change, negative = inhibition” value was -14.7% (inactive).

Take `COc1ccc(NC(=S)N2CCc3cc(OC)c(OC)cc3C2)cc1`: the “activity change, negative = inhibition” value was 6.7% (inactive).

`CC(C)(C)c1ccc(CN2C(=O)CN=C(c3ccccc3)c3ccccc32)cc1`: the Potency is 1.31 µM (active). As to `CCCCNC(=O)N(O)C1N(/N=C/c2ccccc2O)C(=S)SC1(C)C` (stereo unspecified), the Potency was 3.29 µM (active).

For the compound `O=C(NNC(=O)c1cc(-c2ccccc2Cl)nc2ccccc12)c1csc(N2CCOCC2)n1`, the “activity change, negative = inhibition” value is -6.34% (inactive). As to `CC(Oc1ccc(Br)cc1)C(=O)NC1CCCCCC1` (stereo unspecified), the “activity change, negative = inhibition” value is 52.7% (inactive). Same read-out and setting: in the case of `COc1ccc(C2CC(=O)NC(=O)C2)cc1` it was 31.5% (inactive). As to `C#CCOCCOCCOCCNc1nc(N2CCN(C(=O)[C@H](CCC(=O)O)n3cc(C(N)CO)nn3)CC2)nc(N2CCN(C(=O)[C@H](CCCCN)n3cc(C(N)[C@H](C)CC)nn3)CC2)n1` (stereo partly specified), the “activity change, negative = inhibition” value is 34.7% (inactive). The same measure, in the same setting: then `COc1ccc(C(=O)NC(=S)Nc2ccc(N3CCCC3)cc2)cc1OC`, with -18.8% (inactive); and `COc1ccccc1N1CCN(S(=O)(=O)CCNC(=O)c2ccc(OC(C)C)cc2)CC1`, with 13.5% (inactive); and `C=CCN(C(=O)Nc1ccc2oc(C)nc2c1)c1ccccc1`, with 35.4% (inactive).

Consider `O=C(NC(=O)c1ccccc1)NC(=O)c1ccccc1`, for which the “activity change, negative = inhibition” value is -27.2% (inactive).

Take `O=C(NC(=S)Nc1ccc(S(=O)(=O)Nc2ncccn2)cc1)c1cccc(Br)c1`: the “activity change, negative = inhibition” value was -13.4% (inactive).

Turning to `O=C(c1ccc(F)cc1)n1c(=S)nc2ccccn21`, the “activity change, negative = inhibition” value was 135% (inactive). Same read-out and setting: then `Cn1c(CCc2ccccc2)nnc1SCC(N)=O`, with 0.25% (inactive).

On to `Cc1cccc(C(=O)Nc2ccc(C(=O)N/N=C/c3cccc(C)n3)cc2)c1`, for which the “activity change, negative = inhibition” value was 41.4% (inactive). For `COc1ccc(C(=O)N2CCCN(C)CC2)c(OC)c1`, the “activity change, negative = inhibition” value is -15.6% (inactive). For `CCOC(=O)c1ccc(NC(=O)c2ccc(NC(=O)C3CCCO3)cc2)cc1` (stereo unspecified), the “activity change, negative = inhibition” value was -3.56% (inactive). For the compound `COc1cc(C(=O)NCC(=O)N2CC=C(c3ccccc3)CC2)cc(OC)c1OC`, the “activity change, negative = inhibition” value is -7.67% (inactive). Same read-out and setting: then `CC(=O)c1ccc(NC(=O)CCc2nnc3ccc(NCc4ccco4)nn23)cc1`, with 15.2% (inactive); and `COc1cc(/C=C2\CCCc3c2nc2ccccc2c3C(=O)O)cc(Cl)c1O`, with -4.48% (inactive); and `COc1ccc(CN2C3CCCC2CC(NC(=O)c2cccc(F)c2)C3)cc1` (stereo unspecified), with -95.4% (inactive). The same measure, in the same setting: in the case of `Cc1ccc(NC(=O)CN(C)C(=O)c2ccc(Br)o2)cc1` it was 3.52% (inactive).

`CCOC(=O)Cc1csc(NC(=O)Nc2ccccc2)n1`: the “activity change, negative = inhibition” value was 7.05% (inactive). Consider `CCOc1ccc(CN2CCC(n3nccc3NC(=O)C3CC3)CC2)cc1CO`, for which the “activity change, negative = inhibition” value is -0.811% (inactive).

Consider `Cc1cc([N+](=O)[O-])ccc1NC(=O)C1CCCO1` (stereo unspecified), for which the “activity change, negative = inhibition” value was 59.8% (inactive).

For the compound `CCN(CC)S(=O)(=O)c1ccc(OC)c(NC(=O)CCc2c(C)noc2C)c1`, the “activity change, negative = inhibition” value was -28% (inactive).
